# Chronic BCR inh: blocks chronic active B-cell receptor signaling. Potency, µM (series often up to 46.1 µM), without a hit: top-dose activity change, negative = inhibition, hits mostly inhibitors. hit rate 0.05% among 340,000. AID 493014. ABC-DLBCL IkBa-CBG/CBR reporter, luminescence ratio, 4 h; active = well fitted inhibition curve with a large enough effect in the signal ratio, with a control signal flat, not every such curve was filed as active; inconclusive = small, poorly fitted or top-dose-only effect, or effect the other way, or a change in a side signal; the % refers to the signal ratio;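 also: plate controls were basal doxycycline-induced cells for no effect and cells given 10 µM MG132 for full effect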
#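 Concentration-response series (up to 46 uM) were applied to TMD8 dual-reporter cells for 4 h at 37C with doxycycline. Green/red ratio, after filter-overlap correction, defined %Activity; red signal alone was normalised to basal cells and zero luminescence.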
# RORgamma inh: inhibitors of mouse ROR gamma transcriptional activity; P51450; Drosophila S2 Gal4-RORgamma UAS-luciferase reporter, 20 h; Potency, µM (highest dose often 53.6 µM), without a hit: at the highest dose activity change, negative = inhibition, hits mostly inhibitors; hit rate 5.4% among 310,000; AID 2551; also: % is scaled to controls: 0 for no effect and ±100 for the full control effect; nearly all actives have a fitted effect of over 60% in size
# Target sequence (P51450 whole entry, looked up, the tested form may be a part): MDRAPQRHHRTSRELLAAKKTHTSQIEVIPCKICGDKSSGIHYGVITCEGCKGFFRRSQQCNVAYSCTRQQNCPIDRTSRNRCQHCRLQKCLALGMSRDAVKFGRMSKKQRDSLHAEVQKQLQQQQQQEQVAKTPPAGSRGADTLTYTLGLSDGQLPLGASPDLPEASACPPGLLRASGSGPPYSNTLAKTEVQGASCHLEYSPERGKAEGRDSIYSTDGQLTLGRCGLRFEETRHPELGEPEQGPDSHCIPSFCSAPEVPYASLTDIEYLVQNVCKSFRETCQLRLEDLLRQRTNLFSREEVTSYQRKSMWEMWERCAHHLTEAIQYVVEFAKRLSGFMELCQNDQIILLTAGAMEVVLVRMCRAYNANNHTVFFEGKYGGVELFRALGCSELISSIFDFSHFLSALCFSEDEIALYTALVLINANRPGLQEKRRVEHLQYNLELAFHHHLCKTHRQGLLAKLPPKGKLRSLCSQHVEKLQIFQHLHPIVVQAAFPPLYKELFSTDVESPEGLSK
#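 Compounds are pin-transferred onto Drosophila Schneider cells expressing a copper-inducible Gal4–ROR gamma transactivation domain fusion. After 1 hr, copper sulfate is added to 700 uM final; luciferase is read 20 hr later.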
# Gal4-VP16 FLuc: counter-screen for ROR gamma inhibitors: Gal4-VP16 reporter; hit rate 3.5% among 310,000; Drosophila S2 Gal4-VP16 UAS-luciferase, luminescence, 20 h; Potency, µM (titrated, usually from 53.6 µM), for inactives: at the highest dose activity, negative = inhibition, actives largely listed as inhibitors;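 also: Gal4-VP16 expression switched on by copper sulfate through the metallothionein promoter; % is scaled to controls: 0 for no effect and ±100 for the full control effect; nearly all actives have a fitted effect of over 50% in size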
# Integrin act MD: activators of alpha7 integrin expression for muscular dystrophy | alpha7betagal myoblasts, beta-gal FDG fluorescence, 48 h | hit rate 0.064% among 350,000 | AID 624291 | Potency, µM (series often up to 38.3 µM), for the others: top-dose activation, hits mostly activators;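 also: 100% = response of the positive control SU9516; nearly all actives have a fitted effect of over 60% in size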
#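 Alpha7betagal+/- myoblasts (passage 13) were plated 16-24 hr, then exposed to compounds (1:260 dilution of DMSO stock) for 48 hours at 37C. After MPER lysis, β-galactosidase reporter activity was read as FDG fluorescence (ex 480/em 540) after 30 minutes.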
# Mito fusion act: inhibitors of mitochondrial division or activators of mitochondrial fusion | S. cerevisiae fusion-defective mutant growth rescue, CellTiterGlo 48 h | Potency, µM (highest dose often 46.1 µM), inactives show at the top dose growth rescue (activation), actives largely listed as activators | hit rate 0.23% among 320,000; also: % of control where 0% means no effect; nearly all actives have a fitted effect of over 45% in size
#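 Compounds are tested for their ability to restore growth of mitochondrial fusion-defective yeast strains at non-permissive 37C in YPEG medium over 48 hours. Viability is quantified by luciferase luminescence.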
# uPA surface inh: blocks generation of uPA at the cell surface. AID 540303. hit rate 0.31% among 330,000. Potency, µM (highest dose often 38.3 µM), without a hit: at the highest dose activity change, negative = inhibition, usual class: inhibitors. cell surface uPA generation assay, qHTS; active = well fitted inhibition curve with a large enough effect; inconclusive = small, poorly fitted or top-dose-only effect; inactive = no such curve, though single readings can be large or run the other way; tested in mouse RAW 264.7 cells; also: % is scaled to controls: 0 for no effect and ±100 for the full control effect; nearly all actives have a fitted effect of over 55% in size
# Starred values were filed as active, the others as inactive; ? = inconclusive; . = not tested or not shown; [ ] = remark or other dose. The list is not random: actives were taken first. Their share in the collection is about 5.5%. Unless noted, calls follow the shape of the dose curve; as a rule, active = well fitted curve in the direction sought with a large enough effect; inconclusive = small, poorly fitted or top-dose-only effect, or another doubt; inactive = no such curve, though single readings can be large; an effect the other way counts as inactive or inconclusive. Potency is read from the fitted curve at half-maximal effect.
SMILES,Chronic BCR inh,RORgamma inh,Gal4-VP16 FLuc,Integrin act MD,Mito fusion act,uPA surface inh
Cc1cc(OCc2cc(C(=O)N(C)C(C)c3ccccn3)no2)cc(C)c1Cl (stereo not given),-10%,?,?,?,10%,-2%
C=CCc1cccc(/C=N/NC(=O)c2ccccc2Br)c1O,?,1.4µM*,4µM*,-32%,0%,?
COc1cc(C(=O)OCC(=O)Nc2sccc2C(N)=O)cc(OC)c1OC,-5%,3%,1%,-29%,-8%,3.2µM*
CC(=O)N(Cc1nc2sc(C)c(C)c2c(=O)[nH]1)C1CCCC1,3%,10µM*,?,-28%,-1%,-5%
Cc1ccc(C(=O)N/N=C/c2ccc(-c3cccc(C(F)(F)F)c3)o2)cn1,?,3.5µM*,10µM*,-20%,2%,-8%
Cc1ccc(C(=O)COC(=O)COc2ccccc2[N+](=O)[O-])s1,?,.,.,-9%,4%,3%
Cc1cccc(-n2c(C)n[nH]c2=S)c1,0%,11µM*,-10%,5%,-6%,8%
O=C1C(=O)c2ccccc2C(O)=C1C1CCC(c2ccc(Cl)cc2)CC1 (stereo not given),-4%,13µM*,5µM*,.,-8%,19%
CC(C)[C@H](NC(=O)C1CC(=O)N(c2ccc3c(c2)OCCO3)C1)C(=O)NC1CCCC1 (stereo not given in full),-12%,-7%,8%,-16%,-3%,2%
Cc1ccc(-n2c(-c3cccc(C)c3)n[nH]c2=S)cc1,?,3.2µM*,7.1µM*,-4%,6%,4%
CN(C)c1ccc(NC(=O)CSC2=Nc3ccccc3C3=NC(CCC(=O)NCc4cccs4)C(=O)N23)cc1 (stereo not given),-20%,.,.,.,.,.
CC(C)CC(NC(=O)C(NC(=O)C(Cc1ccc(OCc2ccccc2)cc1)NC(=O)OC(C)(C)C)C(C)C)C(N)=O (stereo not given),0%,?,13µM*,-22%,-2%,6%
CSc1ccc(/C=C/C(=O)OCC(=O)NC2CCS(=O)(=O)C2)cc1 (stereo not given),?,.,.,-14%,-3%,-11%
O=C(NC(=S)Nc1ccccc1N1CCOCC1)c1sc2ccccc2c1Cl,-6%,?,2%,27%,0%,12%
Cc1ccc(NC(=O)CSc2nnnn2C)cc1S(=O)(=O)N1CCCCC1,.,.,.,11%,.,.
CC1(C)NC(=O)N(CC(=O)OCc2cc(=O)n3cc(Br)ccc3n2)C1=O,-1%,-8%,4%,-5%,-3%,2%
CCOC(=O)CN1NC2(CCC(C(C)(C)C)CC2)NC1=S (stereo not given),?,10µM*,?,4%,-1%,-3%
CC(C)(C)SCCNC(=O)CN(c1ccc(F)cc1)S(C)(=O)=O,2%,?,0%,11%,6.3µM*,7%
Cc1ccc(-n2c(-c3cnccn3)n[nH]c2=S)c(Br)c1,1%,7.9µM*,-26%,-12%,1%,-3%
O=C(NNC(=S)Nc1cccc(C(F)(F)F)c1)c1cccc(Cl)c1,?,?,?,-37%,7%,-2%
CCCCCCCCCCCC(=O)[O][Sn]([CH2]CCC)([CH2]CCC)[O]C(=O)CCCCCCCCCCC,.,9%[10 µM],-11%,.,.,.
Cc1cc(N2C(=O)C=CC2=O)c([N+](=O)[O-])cc1C,?,7.1µM*,4.5µM*,-69%,-1%,-13%
CCc1cc(=O)oc2c(C)c(OCC(=O)N3CCCc4ccccc43)ccc12,?,11µM*,?,-5%,7%,-14%
C=C[C@@]1(C)CC(=O)[C@]2(O)[C@@]3(C)[C@H](O)CCC(C)(C)[C@@H]3[C@H](O)[C@H](OC(C)=O)[C@@]2(C)O1,.,3%,-4%,.,.,.
Cc1nc2c(-c3ccc(F)cc3)cnn2c(N)c1-c1ccc(F)cc1,?,-26%,-14%,6%,-13%,-13%
SMILES,Chronic BCR inh,RORgamma inh,Gal4-VP16 FLuc,Integrin act MD,Mito fusion act,uPA surface inh
CC/C(C)=N\NC(=O)CNC(=O)c1ccc(Cl)cc1Cl,13µM*,?,?,9%,-4%,7%
Cc1cc(C)nc(SCc2ccc(C(=O)N/N=C/c3ccccn3)cc2)n1,-2%,7.1µM*,14µM*,-4%,?,-2%
O=C(Cc1ccccc1)Nc1scc(-c2ccccc2)c1C(=O)N1CCOCC1,0%,-1%,4%,-8%,0%,-9%
CCCCC1=NN(C(=O)c2cccnc2)C(O)(C(F)(F)F)C1 (stereo not given),?,10µM*,?,-23%,3%,-2%
O=S(=O)(c1ccccc1)N1CCC2(CCCN(c3ccccn3)C2)CC1,.,16%,11%,.,.,.
S=c1[nH]nc(COc2ccc(Cl)cc2)n1Cc1ccccc1,-3%,2.5µM*,?,7%,1%,6%
Cc1cc(NC(=O)CC2CCCC2)n(-c2nc3ccccc3[nH]2)n1,5%,1.8µM*,3.5µM*,-46%,13%,-2%
COc1ccc2nc(NNC(=O)COc3ccccc3)sc2c1,-2%,7.1µM*,-7%,1%,-1%,11%
Cc1cccc(C)c1NC(=S)NCCSc1ccc(Cl)cc1,14%,2.5µM*,?,1%,5%,6%
Cc1ccccc1OCC(=O)N/N=C/c1ccc(N2CCOCC2)o1,?,14µM*,6.3µM*,-26%,-2%,?
Cc1ccc2nc(SC(C(=O)c3ccccc3)c3ccccc3)nc(C)c2c1 (stereo not given),0%,?,16µM*,15%,6%,-3%
COc1ccc(Cl)cc1NC(=O)CC(=O)Nc1cc(Cl)ccc1OC,?,17%,-8%,14µM*,8%,9%
CC1CC(C)(C)NC(=S)N1CCCC(=O)Nc1ccc(F)cc1 (stereo not given),1%,13µM*,?,-10%,0%,3%
COc1ccc(NC(=O)CNC(=O)Cn2cnc3sc4c(c3c2=O)CCCC4)cc1OC,-9%,-9%,-5%,22%,-9%,6%
Cc1cc(C=C2C(=O)c3ccccc3C2=O)c(C)n1C,?,?,14%,6%,4%,1%
Cc1ccc(/C=C2\SC(=S)N(CCCC(=O)Nc3ccccn3)C2=O)cc1,?,0.45µM*,1.6µM*,-19%,0%,3%
Cc1cc(C(=O)NC(Cc2ccccc2)C(=O)O)c(C)o1 (stereo not given),4%,7%,-3%,-8%,-5%,0%
CCNc1nc(NCC)nc(N/N=C/c2ccc(OC)cc2)n1,15%,11µM*,-25%,-18%,-1%,-7%
C[C@@H]1OC(OC2CC[C@@]3(C)C(CC[C@@]4(C)C3CC=C3C5CC(C)(C)CC[C@]5(C(=O)OC5OCC(O)[C@@H](O)[C@@H]5OC5O[C@@H](C)[C@H](O[C@H]6OC(CO)C(O)C(O)C6O)C(O)C5O)C(O)C[C@@]34C)C2(C)C)C(O)C(O)[C@H]1OC1OCC(O)C(O)[C@H]1O (stereo not given in full),.,-20%,?,.,.,.
CCOc1ccc(NC(=S)NC(C)CCc2ccccc2)cc1 (stereo not given),-1%,2.5µM*,7.1µM*,0%,-5%,-2%
O=C(Nc1cc(Cl)cc(Cl)c1)c1cc(S(=O)(=O)N2CCc3ccccc3C2)ccc1F,1%,.,.,.,.,.
Cc1cccc(-c2cc3nc(C)cc(NCCCN(C)C)n3n2)c1,-18%,17%[0.365 µM],.,0%,-6%,-4%
Clc1nc(-c2ccccc2)c2ccccc2n1,3%,-16%,4%,-30%,-3%,-4%
Cc1ccnc(NC(=S)N2CCN(c3cccc(C(F)(F)F)c3)CC2)c1,?,0.32µM*,0.56µM*,-17%,-44%,-2%
COc1ccc(/C=N/n2c(COc3ccccc3)n[nH]c2=S)cc1OC,?,5µM*,-3%,36%,-17%,-11%
Cc1ccc(C(=O)NCCn2cc(SCC(=O)Nc3nnc(C)s3)c3ccccc32)cc1,?,14µM*,1%,-20%,-1%,-11%

# Source: PubChem BioAssay (National Center for Advancing Translational Sciences (NCATS))
